Test results from PubChem BioAssay AID651640 (Broad Institute, 2012).
About 6,000 (1.7%) of roughly 350,000 compounds were called active. Roughly 5% stayed inconclusive and do not appear here. The full list was thinned out, with actives kept by preference. Values without a mark were called inactive. Rule as the data show it: active = CPE inhibition above about 20% (passing the limit was not always enough); inconclusive = no clear call, values can overlap the other calls; tested in BHK-21 cells.

Assay: protection of cells from dengue 2 killing – plate reader, single concentration, primary screen (AID 651640);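 also: 0% = median of neutral control wells and 100% = median of positive control wells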
Conditions: DENV2-infected cells, cytopathic effect rescue, at 9.99 µM, hits give high values

Going from `C[C@@H]1CCCCO[C@H](CN(C)S(=O)(=O)c2cccs2)[C@@H](C)CN([C@@H](C)CO)C(=O)c2cc(NC(=O)Nc3ccc4c(c3)OCO4)ccc2O1` to `C[C@@H]1CCCCO[C@@H](CN(C)S(=O)(=O)c2cn(C)cn2)[C@H](C)CN([C@@H](C)CO)C(=O)c2cc(NC(=O)Nc3ccccc3)ccc2O1`, the CPE inhibition falls from 2.44% to -1.09%.

First: O=C(N[C@H]1CC[C@H](CCNS(=O)(=O)c2ccc(F)cc2)O[C@H]1CO)C1CCC1
Second: CN(C)CC(=O)N[C@H]1CC[C@H](CCNC(=O)Nc2ccc(F)cc2)O[C@H]1CO
The CPE inhibition of the first is lower: 0.0715% for the first, 6.32% for the second.

Going from `CCNC(=O)Nc1ccc2c(c1)C(=O)N(C)[C@@H]1CC[C@@H](CC(=O)NCCOC)O[C@@H]1CO2` to `O=C(C[C@@H]1C[C@@H]2c3cc(NC(=O)NC4CCCC4)ccc3O[C@@H]2[C@H](CO)O1)NCC(F)(F)F`, the CPE inhibition rises from -6.67% to 7.08%.

First: CC(C)C#Cc1ccc2c(c1)O[C@@H](CN(C)Cc1ccncc1)[C@@H](C)CN([C@@H](C)CO)S2(=O)=O
Second: C[C@@H]1CN([C@@H](C)CO)S(=O)(=O)c2ccc(C#CC(C)(C)O)cc2O[C@H]1CN(C)C(=O)CN(C)C
The CPE inhibition of the first is lower: -4.86% for the first, 14.1% for the second.

First: COc1ccccc1C(=O)Nc1ccc(Nc2ccccc2)cc1
Second: COc1ccc(NC(=O)CSc2nc(N)c(-c3ccccc3)c(=O)[nH]2)cc1
The CPE inhibition of the first is lower: 1.78% for the first, 15.2% for the second.

Going from `CN(C)C(=O)CCc1ccc2c3c([nH]c2c1)[C@]1(CCC2CCCC2)[C@@H](C(=O)N2CCOCC2)C[C@H](CC(=O)NCc2ccco2)C(=O)N1CC3` to `COc1ccc(CNC(=O)C[C@H]2C[C@H](C(=O)N3CCOCC3)[C@@]3(CCC4CCCC4)c4[nH]c5ccc(Cl)cc5c4CCN3C2=O)cc1OC`, the CPE inhibition rises from -10.7% to 0.122%.

First: C[C@@H]1CN([C@H](C)CO)C(=O)c2cc(NC(=O)Cc3ccccc3)ccc2O[C@H]1CN(C)S(=O)(=O)c1cn(C)cn1
Second: C[C@@H]1CN([C@@H](C)CO)C(=O)c2cc(NS(C)(=O)=O)ccc2O[C@@H]1CN(C)C(=O)Nc1ccccc1
The CPE inhibition of the first is lower: 0.292% for the first, 4.47% for the second.

Going from `Cc1ccc(S(=O)(=O)Nc2ccc3c(c2)C(=O)N([C@H](C)CO)C[C@@H](C)[C@H](CN(C)S(=O)(=O)c2ccc(C)cc2)OCCCC[C@@H](C)O3)cc1` to `Cc1ccc(S(=O)(=O)N(C)C[C@@H]2OCCCC[C@@H](C)Oc3ccc(NS(=O)(=O)c4ccccc4)cc3C(=O)N([C@H](C)CO)C[C@@H]2C)cc1`, the CPE inhibition falls from 1.84% to 0.648%.

First: Cc1ccc(S(=O)(=O)N(C)C[C@H]2OCCCC[C@@H](C)Oc3ccc(NC(=O)NC4CCCCC4)cc3C(=O)N([C@H](C)CO)C[C@@H]2C)cc1
Second: Cc1ccc(S(=O)(=O)N(C)C[C@@H]2OCCCC[C@H](C)Oc3ccc(NS(=O)(=O)c4cn(C)cn4)cc3C(=O)N([C@H](C)CO)C[C@@H]2C)cc1
The CPE inhibition of the first is higher: 0.877% for the first, -2.41% for the second.

First: C[C@@H]1CN([C@H](C)CO)C(=O)c2cc(NC(=O)NC3CCCCC3)ccc2O[C@H]1CN(C)S(C)(=O)=O
Second: C[C@@H]1CN([C@@H](C)CO)C(=O)c2cc(NC(=O)CCCN(C)C)ccc2O[C@@H](C)CCCCO[C@@H]1CN(C)S(=O)(=O)c1ccc(Cl)cc1
The CPE inhibition of the first is higher: 2.68% for the first, -4.63% for the second.

Compared with `C[C@@H]1CCCCO[C@@H](CN(C)S(=O)(=O)c2cn(C)cn2)[C@H](C)CN([C@H](C)CO)C(=O)c2cc(NS(=O)(=O)c3ccc(Cl)cc3)ccc2O1`, `Cc1ccc(S(=O)(=O)Nc2cccc3c2O[C@H](CN(C)CC2CCCCC2)[C@H](C)CN([C@H](C)CO)C3=O)cc1` is lower in CPE inhibition: 3.2% for the first, -0.201% for the second.

Going from `CN(C)C(=O)[C@@H]1[C@@H](CO)[C@@H]2Cn3c(ccc(-c4ccccc4)c3=O)[C@@H]2N1CCC(F)(F)F` to `C[C@@H]1CN([C@H](C)CO)C(=O)c2ccccc2-c2ccccc2CO[C@H]1CN(C)C(=O)CCC(F)(F)F`, the CPE inhibition falls from 3.4% to 1.69%.

Going from `CC(C)C[C@H](NC(=O)CC1CCCC1)C(=O)N1CCC[C@H]1C(=O)NCc1ccccc1` to `O=C(C[C@H]1CC[C@H]2[C@@H](COC[C@@H](O)CN2Cc2ccccc2)O1)N[C@@H]1CCN(Cc2ccccc2)C1`, the CPE inhibition rises from -0.111% to 17.9%.

Going from `COc1ccc(NC(=O)N(C)C[C@@H]2Oc3ccc(NC(=O)CCC(F)(F)F)cc3C(=O)N([C@@H](C)CO)C[C@H]2C)cc1` to `COc1ccc(S(=O)(=O)N(C)C[C@H]2Oc3c(NC(=O)CCCCCC(=O)Nc4ccccc4N)cccc3C(=O)N([C@H](C)CO)C[C@H]2C)cc1`, the CPE inhibition rises from -3.47% to -2.7%.

Going from `O=C(C1CCCCC1)N1CC(=O)N2[C@H](CO)[C@H](c3ccc(Br)cc3)[C@H]2C1` to `O=C(c1cccnc1)N1CC(=O)N2[C@H](CO)[C@@H](c3ccc(-c4ccc(F)cc4)cc3)[C@@H]2C1`, the CPE inhibition rises from -9.75% to -0.715%.

Going from `N[C@@H]1CC[C@H](CCn2cc(C3CC3)nn2)O[C@@H]1CO` to `COc1ccccc1NC(=O)N[C@H]1CC[C@H](CCn2cc(-c3cccnc3)nn2)O[C@@H]1CO`, the CPE inhibition rises from -2.16% to 7.27%.

Compared with `N#C[C@H]1[C@@H](c2ccccc2-c2ccccc2F)[C@@H](CO)N1C(=O)C1CCC1`, `O=C(c1ccccc1)N1C[C@H]2[C@@H](c3ccccc31)[C@H](CO)N2Cc1ccccc1F` is lower in CPE inhibition: -1.39% for the first, -4.2% for the second.

Going from `C[C@@H]1CN([C@@H](C)CO)C(=O)c2cc(C3=CCCC3)cnc2O[C@H]1CN(C)C(=O)c1ccccn1` to `C[C@H](CO)N1C[C@H](C)[C@H](CN(C)Cc2cccc(F)c2)Oc2ncc(C#CCN(C)C)cc2C1=O`, the CPE inhibition falls from 1.01% to -7.01%.

Compared with `C=CCn1cc(-c2cccc(C(F)(F)F)c2)cc(C#N)c1=O`, `N#Cc1c(-c2ccccc2)nc(SCc2cccc(C(F)(F)F)c2)[nH]c1=O` is lower in CPE inhibition: -0.13% for the first, -3.77% for the second.

Going from `CCN(C[C@H]1[C@H](c2ccc(-c3ccccc3)cc2)[C@H](CO)N1CC1CC1)C(C)=O` to `COc1ccc(-c2ccc3c(c2)[C@H]2[C@H](CCN2S(=O)(=O)c2ccccc2F)[C@H](CO)N3)cc1`, the CPE inhibition falls from -11.4% to -28.4%.

First: Cc1nc(N)nc(SCc2ccc([N+](=O)[O-])cc2)c1N
Second: Cc1cc([N+](=O)[O-])nn1Cc1ccc(F)cc1
The CPE inhibition of the first is higher: 5.04% for the first, -2.03% for the second.

Going from `COc1ccccc1Cc1c(-c2ccc(F)cc2)nc2ccc(C)cn12` to `C/C=C/c1ccc2c(c1)O[C@@H](CN(C)S(=O)(=O)c1ccc(F)cc1)[C@@H](C)CN([C@H](C)CO)S2(=O)=O`, the CPE inhibition rises from -9.92% to 1.09%.

Compared with `CCCCN1C(=O)C(=O)N(CC(=O)Nc2cccc(C(C)=O)c2)C1=O`, `CCOC(=O)c1cccc(NC(=O)CCOc2ccccc2)c1` is higher in CPE inhibition: -4.58% for the first, -0.064% for the second.

First: O=C(C[C@@H]1CC[C@H]2[C@@H](COC[C@@H](O)CN2C(=O)c2ccc3c(c2)OCO3)O1)NC1CCCC1
Second: O=C(C[C@@H]1CC[C@@H]2[C@H](COC[C@H](O)CN2C(=O)c2ccc3c(c2)OCO3)O1)NC1CCCC1
The CPE inhibition of the first is lower: -3.32% for the first, -0.397% for the second.

Compared with `O=C(C[C@@H]1CC[C@@H]2[C@H](COC[C@H](O)CN2C(=O)c2cccnc2)O1)NC1Cc2ccccc2C1`, `O=C(C[C@H]1CC[C@@H]2[C@H](COC[C@H](O)CN2C(=O)c2ccc3c(c2)OCO3)O1)NC1CCC1` is higher in CPE inhibition: -4.15% for the first, 2.16% for the second.

`O=C(C[C@H]1CC[C@@H]2[C@H](COC[C@H](O)CN2Cc2ccccc2F)O1)NC1CCC1` showed a CPE inhibition of -4.44%.

In the case of `COc1ccc(NC(=O)c2cn(-c3ccccc3)nc2SC)cc1`, the CPE inhibition is reported as 30.9% (active).
For `O=C(C[C@H]1C[C@H](C(=O)N2CCOCC2)[C@@]2(CCC3CCCC3)c3[nH]c4ccc(Cl)cc4c3CCN2C1=O)NCc1ccco1`, the CPE inhibition was 88.4% (active).
In the case of `C[C@H](CO)N1C[C@H](C)[C@@H](CN(C)S(=O)(=O)c2cn(C)cn2)OCCCC[C@H](C)Oc2ccc(NC(=O)Cc3ccccc3)cc2C1=O`, the CPE inhibition is reported as 123% (active).
For `Cc1ccc(S(=O)(=O)N(C)C[C@@H]2Oc3ccc(NC(=O)NC4CCCCC4)cc3C(=O)N([C@@H](C)CO)C[C@H]2C)cc1`, the CPE inhibition was 23.4% (active).
In the case of `Cc1ccc(S(=O)(=O)N(C)C[C@H]2OCCCC[C@@H](C)Oc3ccc(NS(C)(=O)=O)cc3C(=O)N([C@H](C)CO)C[C@@H]2C)cc1`, the CPE inhibition is reported as 24.2% (active).
For `Cc1ccc(S(=O)(=O)Nc2ccc3c(c2)C(=O)N([C@H](C)CO)C[C@H](C)[C@@H](CN(C)S(=O)(=O)c2cn(C)cn2)OCCCC[C@H](C)O3)cc1`, the CPE inhibition was 39.2% (active).
In the case of `CC1(Cc2cccc(C#N)c2)C(=O)Nc2ccc(-c3cccc(C(F)(F)F)c3)cc21` (stereo not drawn), the CPE inhibition is reported as 94.5% (active).
In the case of `Cc1nc(SCc2ccc(F)cc2)c([N+](=O)[O-])[nH]1`, the CPE inhibition is reported as 70.9% (active).
In the case of `CCOC(=O)c1cccc(NC(=O)CN2C(=O)C3CC=CCC3C2=O)c1` (stereo not drawn), the CPE inhibition is reported as 76% (active).
In the case of `O=C(C[C@@H]1CC[C@@H]2[C@H](COC[C@H](O)CN2C(=O)Cc2ccccc2)O1)NC1CCC1`, the CPE inhibition is reported as 34.4% (active).
In the case of `O=C(C[C@@H]1CC[C@H]2[C@@H](COC[C@@H](O)CN2C(=O)c2ccc3c(c2)OCO3)O1)NC1Cc2ccccc2C1`, the CPE inhibition is reported as 35.1% (active).
For `O=C(C[C@H]1CC[C@H]2[C@@H](COC[C@@H](O)CN2C(=O)c2ccc3c(c2)OCO3)O1)NC1Cc2ccccc2C1`, the CPE inhibition was 32.6% (active).
